Experimental data: PubChem BioAssay (NCATS)
Results filed as inconclusive are left out. Activity calls are given as the source filed them. Unless noted, calls follow the shape of the dose curve; as a rule, active = well fitted cell-killing curve with a large enough effect; inconclusive = small, poorly fitted or top-dose-only effect, or effect the other way; inactive = no such curve, though single readings can be large or run the other way.

What was measured:
[1] = Quantitative High-Throughput drug screen in 47 multiple myeloma cell lines against the NCATS MIPE library collection: KMS28PE_JCRB cell viability assay (AID 1918983); also: nearly all actives have a fitted effect of over 35% in size
Procedure, shortened: (§1)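 Viability after 48 h drug exposure was measured as ATP-dependent luminescence. Cells, 500 per well, sat at 37 °C under 5% CO2; DMSO wells set 100%, media-only wells 0%.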

[2] = Quantitative High-Throughput drug screen in 47 multiple myeloma cell lines against the NCATS MIPE library collection: L363_DSMZ cell viability assay (AID 1918984); also: nearly all actives have a fitted effect of over 40% in size
Procedure, shortened: as §1

[3] = Quantitative High-Throughput drug screen in 47 multiple myeloma cell lines against the NCATS MIPE library collection: KMS34_JCRB cell viability assay (AID 1918985); also: nearly all actives have a fitted effect of over 40% in size
Procedure, shortened: as §1

[4] = Quantitative High-Throughput drug screen in 47 multiple myeloma cell lines against the NCATS MIPE library collection: OCIMY7_PLB cell viability assay (AID 1918987); also: nearly all actives have a fitted effect of over 65% in size
Procedure, shortened: as §1

[5] = Quantitative High-Throughput drug screen in 47 multiple myeloma cell lines against the NCATS MIPE library collection: OCIMY5_PLB cell viability assay (AID 1918988); also: nearly all actives have a fitted effect of over 65% in size
Procedure, shortened: as §1

[6] = Quantitative High-Throughput drug screen in 47 multiple myeloma cell lines against the NCATS MIPE library collection: OPM1_PLB cell viability assay (AID 1918989); also: nearly all actives have a fitted effect of over 40% in size
Procedure, shortened: as §1

[7] = Quantitative High-Throughput drug screen in 47 multiple myeloma cell lines against the NCATS MIPE library collection: SKMM1_PLB cell viability assay (AID 1919863); conditions: SKMM1 myeloma viability, CellTiter-Glo ATP, 48 h; viability: stronger effect = lower value; also: nearly all actives have a fitted effect of over 35% in size
Procedure, shortened: as §1

[8] = Quantitative High-Throughput drug screen in 47 multiple myeloma cell lines against the NCATS MIPE library collection: XG6_PLB cell viability assay (AID 1919865); also: nearly all actives have a fitted effect of over 40% in size
Procedure, shortened: as §1

[9] = Quantitative High-Throughput drug screen in 47 multiple myeloma cell lines against the NCATS MIPE library collection: XG1_PLB cell viability assay (AID 1919866); also: nearly all actives have a fitted effect of over 35% in size
Procedure, shortened: as §1

[10] = Quantitative High-Throughput drug screen in 47 multiple myeloma cell lines against the NCATS MIPE library collection: VP6_DJ cell viability assay (AID 1919867); also: nearly all actives have a fitted effect of over 40% in size
Procedure, shortened: as §1

[11] = Quantitative High-Throughput drug screen in 47 multiple myeloma cell lines against the NCATS MIPE library collection: UTMC2_PLB cell viability assay (AID 1919868); conditions: CellTiter-Glo ATP luminescence, 48 h; viability (% of DMSO control): at 45.8 µM (top of the series) unless noted; also: nearly all actives have a fitted effect of over 55% in size
Procedure, shortened: as §1

[12] = Quantitative High-Throughput drug screen in 47 multiple myeloma cell lines against the NCATS MIPE library collection: PE2_PLB cell viability assay (AID 1919869); also: nearly all actives have a fitted effect of over 35% in size
Procedure, shortened: as §1

[13] = Quantitative High-Throughput drug screen in 47 multiple myeloma cell lines against the NCATS MIPE library collection: PCM6_Riken cell viability assay (AID 1919870); also: nearly all actives have a fitted effect of over 30% in size
Procedure, shortened: as §1

[14] = Quantitative High-Throughput drug screen in 47 multiple myeloma cell lines against the NCATS MIPE library collection: RPMI8226_ATCC cell viability assay (AID 1919871); also: nearly all actives have a fitted effect of over 30% in size
Procedure, shortened: as §1

[15] = Quantitative High-Throughput drug screen in 47 multiple myeloma cell lines against the NCATS MIPE library collection: OPM2_DSMZ cell viability assay (AID 1919872); also: nearly all actives have a fitted effect of over 30% in size
Procedure, shortened: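 Myeloma cells (500 per well) were exposed to MIPE 4.0 compounds by pin transfer and incubated 48 hours at 37C, 5% CO2. Viability was read as ATP by CellTiter-Glo luminescence, normalised to DMSO (100%) and media-only (0%) wells.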

[16] = Quantitative High-Throughput drug screen in 47 multiple myeloma cell lines against the NCATS MIPE library collection: KMS11_JCRBsus cell viability assay (AID 1919873); also: nearly all actives have a fitted effect of over 50% in size
Procedure, shortened: as §1

[17] = Quantitative High-Throughput drug screen in 47 multiple myeloma cell lines against the NCATS MIPE library collection: KMS28BM_JCRB cell viability assay (AID 1919874); also: nearly all actives have a fitted effect of over 35% in size
Procedure, shortened: as §1

[18] = qHTS drug screen for cell cycle checkpoint inhibitors in PARPi-resistant BRCA-mutant ovarian cancer cell lines. (AID 1963452; calls by dose curve); conditions: PEO1/OlaR viability, CellTiter-Glo luminescence, 96 h; for Z-AUC: stronger effect = lower value
Procedure, shortened: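 PEO1, PEO4 and PEO1/OlaR ovarian cancer cells, 600 per well, exposed 96 h at 37C to a dilution series. Viability read by CellTiter-Glo luminescence, normalized to DMSO and empty wells; activity summarized as Z-AUC.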

[19] = qHTS for identification of novel therapeutic agents for treatment of microphthalmiaassociated transcription factor (MiT) renal cell carcinoma (RCC) (AID 1963991; calls by dose curve); conditions: CellTiter-Glo, 48 h; for z-score: stronger effect = lower value
Procedure, shortened: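 Viability of three TFE3-fusion renal carcinoma lines measured by CellTiter-Glo after 48 h treatment with each of 1912 compounds at 11 concentrations. Responses scaled between DMSO (100%) and empty wells (0%) before curve fitting.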

[20] = Quantitative High-Throughput drug screen in 47 multiple myeloma cell lines against the NCATS MIPE library collection: U266_ATCC cell viability assay (AID 1919864); also: nearly all actives have a fitted effect of over 35% in size
Procedure, shortened: as §1

[21] = measured here: PEO1 parental Z-AUC
Potency is read from the fitted curve at half-maximal effect.

C=CC(=O)Nc1cc2c(Nc3ccc(F)c(Cl)c3)ncnc2cc1C#CC(C)(C)N1CCN(C)CC1
active: Potency [1] 0.833 µM | Potency [2] 1.48 µM | Potency [3] 5.26 µM | Potency [4] 0.469 µM | Potency [5] 0.935 µM | Potency [6] 0.833 µM | Potency [7] 13.2 µM | Potency [8] 0.296 µM | Potency [9] 0.526 µM | Potency [10] 0.833 µM | Potency [11] 2.35 µM | Potency [12] 1.05 µM | Potency [13] 0.662 µM | Potency [14] 6.62 µM | Potency [15] 10.5 µM | Potency [16] 1.32 µM | Potency [17] 0.469 µM | Potency ([19]; TFE3-RCC UOK109 viability, active = Z-AUC below -0.8 in all three lines) 14.8 µM
inactive: Z-AUC [18] -0.203
-1.76: z-score ([19]; TFE3-RCC viability, measured here: UOK124 Z-AUC)
-1.33: z-score ([19]; TFE3-RCC viability, measured here: UOK145 Z-AUC)
-2.39: z-score ([19]; TFE3-RCC UOK109 viability, measured here: UOK109 Z-AUC)
-0.45: Z-AUC ([18]; measured here: PEO4 Z-AUC)
-0.15: Z-AUC [18, 21]

Cc1nc(N)ncc1-c1nc(N2CCOCC2)c2sc(C(C)(C)O)cc2n1
inactive: Z-AUC [18] 0.231
0.116: Z-AUC ([18]; measured here: PEO4 Z-AUC)
active: Potency [1] 0.118 µM | Potency [2] 0.0743 µM | Potency [3] 1.66 µM | Potency [4] 1.18 µM | Potency [5] 0.662 µM | Potency [6] 1.18 µM | Potency [7] 0.166 µM | Potency [8] 3.32 µM | Potency [9] 1.66 µM | Potency [10] 0.935 µM | Potency [11] 0.332 µM | Potency [12] 1.05 µM | Potency [14] 0.264 µM | Potency [15] 3.72 µM
0.219: Z-AUC [18, 21]

CC1(C)OC2=C(C(=O)c3ccccc3C2=O)[C@H](NCc2ccccc2)[C@H]1O
active: Potency [1] 6.62 µM | Potency [2] 2.09 µM | Potency [3] 4.18 µM | Potency [4] 1.32 µM | Potency [5] 3.32 µM | Potency [6] 2.35 µM | Potency [7] 7.43 µM | Potency [8] 0.935 µM | Potency [9] 1.48 µM | Potency [10] 3.32 µM | Potency [11] 2.35 µM | Potency [12] 3.32 µM | Potency [13] 2.35 µM | Potency [14] 8.33 µM | Potency [15] 8.33 µM | Potency [16] 3.72 µM | Potency [17] 2.96 µM

Nc1ccccc1NC(=O)c1ccc(CNc2nccc(-c3cccnc3)n2)cc1
active: Potency [1] 2.96 µM | Potency [2] 1.18 µM | Potency [3] 0.935 µM | Potency [4] 0.526 µM | Potency [5] 0.833 µM | Potency [6] 0.264 µM | Potency [7] 1.66 µM | Potency [20] 1.66 µM | Potency [8] 2.64 µM | Potency [9] 1.18 µM | Potency [10] 0.469 µM | Potency [11] 0.833 µM | Potency [12] 1.32 µM | Potency [13] 2.35 µM | Potency [14] 2.64 µM | Potency [15] 2.64 µM | Potency [17] 0.833 µM
-0.821: Z-AUC [18, 21]
inactive: Z-AUC [18] -0.45
-0.657: Z-AUC ([18]; measured here: PEO4 Z-AUC)

O=C(NC1CCNCC1)c1[nH]ncc1NC(=O)c1c(Cl)cccc1Cl
-1.05: Z-AUC ([18]; measured here: PEO4 Z-AUC)
active: Potency [1] 0.235 µM | Potency [2] 0.469 µM | Potency [3] 0.418 µM | Potency [4] 3.72 µM | Potency [5] 0.0743 µM | Potency [6] 1.87 µM | Potency [7] 0.526 µM | Potency [8] 0.469 µM | Potency [9] 0.833 µM | Potency [10] 0.59 µM | Potency [11] 0.662 µM | Potency [12] 0.833 µM | Potency [13] 0.166 µM | Potency [14] 1.05 µM | Potency [15] 0.526 µM | Potency [16] 0.332 µM | Potency [17] 0.264 µM | Potency [18] 0.977 µM
-1.49: Z-AUC [18, 21]

O=c1[nH]nc(Sc2ncc([N+](=O)[O-])s2)n1-c1ccc2c(c1)OCCO2
active: Potency [1] 3.32 µM | Potency [2] 3.72 µM | Potency [3] 2.09 µM | Potency [4] 0.935 µM | Potency [5] 2.96 µM | Potency [6] 2.09 µM | Potency [7] 4.18 µM | Potency [20] 2.64 µM | Potency [8] 2.09 µM | Potency [9] 2.09 µM | Potency [10] 2.35 µM | Potency [11] 2.35 µM | Potency [12] 0.743 µM | Potency [14] 3.72 µM | Potency [15] 8.33 µM | Potency [16] 2.96 µM | Potency [17] 2.96 µM
-0.291: Z-AUC ([18]; measured here: PEO4 Z-AUC)
inactive: Z-AUC [18] 0.0772
0.187: Z-AUC [18, 21]

COc1cc2c(NC3CCN(C(C)C)CC3)nc(C3CCCCC3)nc2cc1OCCCN1CCCC1
0.938: Z-AUC ([18]; measured here: PEO4 Z-AUC)
inactive: Z-AUC [18] 0.841
active: Potency [1] 16.6 µM | Potency [2] 5.26 µM | Potency [3] 5.26 µM | Potency [4] 16.6 µM | Potency [5] 6.62 µM | Potency [6] 3.32 µM | Potency [7] 11.8 µM | Potency [20] 2.96 µM | Potency [8] 2.64 µM | Potency [9] 4.69 µM | Potency [10] 5.9 µM | Potency [11] 13.2 µM | Potency [12] 5.26 µM | Potency [14] 6.62 µM | Potency [15] 7.43 µM | Potency [16] 8.33 µM | Potency [17] 14.8 µM
0.768: Z-AUC [18, 21]

COc1cc2c(Oc3ccc(-c4cnc(Nc5ccc(F)cc5)n(C)c4=O)cc3F)ccnc2cc1OCCCN1CCOCC1
inactive: Z-AUC [18] -1.38
-0.565: Z-AUC [18, 21]
active: Potency [1] 11.8 µM | Potency [2] 0.833 µM | Potency [3] 18.7 µM | Potency [4] 7.43 µM | Potency [5] 14.8 µM | Potency [6] 6.62 µM | Potency [7] 29.6 µM | Potency [20] 20.9 µM | Potency [8] 3.32 µM | Potency [9] 7.43 µM | Potency [10] 2.64 µM | Potency [11] 5.26 µM | Potency [12] 14.8 µM | Potency [13] 7.43 µM | Potency [14] 5.9 µM | Potency [16] 0.935 µM | Potency [17] 4.18 µM
-0.285: Z-AUC ([18]; measured here: PEO4 Z-AUC)
